The source made the active and inactive calls. Rule for the calls, unless noted: active = hit-call score of the fitted dose curve at least 0.9, where 1 is the maximum; inactive = score below 0.9.
What was measured:
[1] = target: Peroxisome proliferator-activated receptor gamma (Homo sapiens) (UniProt P37231); test: OT_PPARg_PPARgSRC1_1440: Odyssey Thera (OT) 24-hour Protein-Complementation Assay for Peroxisome Proliferator-activated Receptor Gamma/ SRC-1 Co-activator (AID 2283388; active = hit-call score of the fitted dose curve at least 0.9, where 1 is the maximum)
In short: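 HEK293T transiently transfected with PPARg/SRC-1 split-Venus YFP fusions 48 h before dosing, then treated 24 h at 37C. Fixed cells imaged; nuclear/cytoplasmic 488 nm fluorescence ratio, gain of signal versus DMSO.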

[2] = CEETOX_H295R_11DCORT: CeeTox H295R High-throughput Steroidogenesis Assay for 11-Deoxycortisol (11DCORT) (AID 2283432); conditions: actives raise or lower the signal;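 for AC50: 11-deoxycortisol secreted into the medium measured by LC-MS/MS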
In short: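 H295R cells prestimulated 48 h with 10 uM forskolin, then exposed 48 h to chemical in 0.1% DMSO. 11-Deoxycortisol in medium quantified by HPLC-MS/MS after MTBE extraction; bidirectional fit versus DMSO. MTT viability read in same wells.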

[3] = CEETOX_H295R_OHPREG: CeeTox H295R High-throughput Steroidogenesis Assay for OH-Pregnenolone (OHPREG) (AID 2283434); conditions: actives raise or lower the signal
In short: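 Hormone levels in spent medium were measured by tandem mass spectrometry following liquid-liquid extraction. Cells (H295R) had been forskolin-stimulated (10 uM, 48 h) before a 48 h chemical exposure at 0.1% DMSO, with activity fitted in both directions against DMSO.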

[4] = CEETOX_H295R_OHPROG: CeeTox H295R High-throughput Steroidogenesis Assay for OH-Progesterone (OHPROG) (AID 2283435); conditions: actives raise or lower the signal
In short: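 H295R human adrenal cells were prestimulated 48 h with 10 uM forskolin, then exposed 48 h to test chemical (0.1% DMSO final). 17alpha-hydroxyprogesterone in medium was measured by HPLC-MS/MS after MTBE extraction; bidirectional fitting vs DMSO.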

[5] = CEETOX_H295R_CORTISOL: CeeTox H295R High-throughput Steroidogenesis Assay for Cortisol (AID 2283438); conditions: actives raise or lower the signal;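 note: cortisol secreted into medium quantified by LC-MS/MS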
In short: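 H295R human adrenal cells were prestimulated 48 h with 10 uM forskolin, then exposed 48 h to test chemical (0.1% DMSO final). Medium cortisol was quantified by HPLC-MS/MS after MTBE extraction; bidirectional fitting relative to DMSO baseline.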

[6] = CEETOX_H295R_DOC: CeeTox H295R High-throughput Steroidogenesis Assay for DOC (AID 2283439); conditions: actives raise or lower the signal
In short: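 H295R adrenal cells prestimulated 48 h with 10 uM forskolin, then exposed 48 h to test chemical (0.1% DMSO final). Medium 11-deoxycorticosterone extracted with MTBE, quantified by HPLC-MS/MS; bidirectional fit versus DMSO baseline; MTT viability in same wells.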

[7] = CEETOX_H295R_ESTRONE: CeeTox H295R High-throughput Steroidogenesis Assay for Estrone (AID 2283441); conditions: actives raise or lower the signal;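 note: estrone secreted into medium measured by LC-MS/MS after dansyl derivatization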
In short: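 H295R cells; 48 h forskolin (10 uM) prestimulation; 48 h compound exposure, 0.1% DMSO final. Medium estrone: MTBE extraction, dansyl derivatization, HPLC-MS/MS. Bidirectional fit vs DMSO.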

[8] = CEETOX_H295R_PROG: CeeTox H295R High-throughput Steroidogenesis Assay for Progesterone (PROG) (AID 2283442); conditions: actives raise or lower the signal;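 for AC50: human H295R adrenal cells primed with 10 µM forskolin before dosing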
In short: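 H295R adrenal cells prestimulated 48 h with 10 uM forskolin, then exposed 48 h to test chemical in 0.1% DMSO. Progesterone in medium quantified by HPLC-MS/MS after MTBE extraction; viability checked by MTT in same wells.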

[9] = read-out: Cyclin D2 (CCND2), CCND2 (gene 894); test: LTEA_HepaRG_CCND2: Life Technologies and Expression Analysis (LTEA) Assay for Cyclin D2 (CCND2) using HepaRG (AID 2283449); conditions: mRNA level, 48 h; actives raise or lower the signal
In short: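 Read-out is CCND2 mRNA level measured by qRT-PCR in human HepaRG liver cells and normalised to three housekeeping genes. Chemicals were applied for 48 h at up to 100 uM, with gain or loss fitted relative to 0.5% DMSO.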

[10] = read-out: Cyclin Dependent Kinase Inhibitor 1A (CDKN1A), CDKN1A (gene 1026); test: LTEA_HepaRG_CDKN1A: Life Technologies and Expression Analysis (LTEA) Assay for Cyclin Dependent Kinase Inhibitor 1A (CDKN1A) using HepaRG (AID 2283450); conditions: mRNA level, 48 h; actives raise or lower the signal
In short: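 Differentiated HepaRG cells in serum-free induction medium, exposed 48 h in duplicate to eight half-log concentrations up to 100 uM in 0.5% DMSO. mRNA measured by TaqMan qRT-PCR, normalized to ACTB, GAPDH, POLR2A; bidirectional fit versus DMSO.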

[11] = read-out: Cyclin D1 (CCND1), CCND1 (gene 595); test: LTEA_HepaRG_CCND1: Life Technologies and Expression Analysis (LTEA) Assay for Cyclin D1 (CCND1) using HepaRG (AID 2283451); conditions: mRNA level, 48 h; actives raise or lower the signal;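 for AC50: TaqMan qRT-PCR transcript level normalised to ACTB GAPDH and POLR2A housekeeping genes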
In short: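 Differentiated HepaRG cells exposed 48 h in serum-free induction medium to eight half-log concentrations from 100 uM top, 0.5% DMSO, duplicates. CCND1 mRNA measured by Fluidigm TaqMan qRT-PCR, normalised to ACTB, GAPDH, POLR2A; bidirectional fit.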

[12] = read-out: catalase (CAT), CAT (gene 847); test: LTEA_HepaRG_CAT: Life Technologies and Expression Analysis (LTEA) Assay for catalase (CAT) using HepaRG (AID 2283452); conditions: mRNA level, 48 h; actives raise or lower the signal;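 for AC50: TaqMan qRT-PCR signal normalized to ACTB GAPDH and POLR2A housekeeping genes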
In short: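 Expression of CAT was quantified by TaqMan qRT-PCR with ACTB/GAPDH/POLR2A normalization after 48 h chemical exposure of HepaRG. Eight-point half-log series, top 100 uM, in 0.5% DMSO; gain or loss fitted against vehicle.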

[13] = read-out: flavin-containing dimethylaniline monooxygenases 3 (FMO3), FMO3 (gene 2328); test: LTEA_HepaRG_FMO3: Life Technologies and Expression Analysis (LTEA) Assay for flavin-containing dimethylaniline monooxygenases 3 (FMO3) using HepaRG (AID 2283453); conditions: mRNA level, 48 h; actives raise or lower the signal;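 for AC50: FMO3 transcript by TaqMan qRT-PCR normalized to ACTB GAPDH and POLR2A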
In short: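 HepaRG, 48 h exposure, 8-pt half-log series from 100 uM, 0.5% DMSO vehicle, duplicates; FMO3 transcript by Fluidigm TaqMan qRT-PCR, housekeeping-normalized; gain/loss fit vs DMSO.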

[14] = read-out: CFLAR gene, CFLAR (gene 8837); test: LTEA_HepaRG_CFLAR: Life Technologies and Expression Analysis (LTEA) Assay for CFLAR gene using HepaRG (AID 2283455); conditions: mRNA level, 48 h; actives raise or lower the signal
In short: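 HepaRG, 48 h exposure, 8-pt conc-response (100 uM top, half-log), 0.5% DMSO vehicle, duplicates. CFLAR expression by qRT-PCR; ACTB/GAPDH/POLR2A normalization; gain or loss fit vs DMSO baseline.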

[15] = read-out: Forkhead box O1 (FOXO1), FOXO1 (gene 2308); test: LTEA_HepaRG_FOXO1: Life Technologies and Expression Analysis (LTEA) Assay for Forkhead box O1 (FOXO1) using HepaRG (AID 2283456); conditions: mRNA level, 48 h; actives raise or lower the signal
In short: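 Readout is FOXO1 transcript level by multiplexed qRT-PCR against three housekeeping genes, curve-fitted in both directions relative to 0.5% DMSO vehicle. Human HepaRG cultures received chemicals for 48 h, up to 100 uM in half-log steps.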

[16] = read-out: growth arrest and DNA damage 45 (GADD45A), GADD45A (gene 1647); test: LTEA_HepaRG_GADD45A: Life Technologies and Expression Analysis (LTEA) Assay for growth arrest and DNA damage 45 (GADD45A) using HepaRG (AID 2283458); conditions: mRNA level, 48 h; actives raise or lower the signal
In short: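 Differentiated HepaRG cells were exposed in duplicate for 48 h in serum-free induction medium to 8-point half-log concentrations up to 100 uM in 0.5% DMSO. GADD45A mRNA was measured by TaqMan qRT-PCR, normalized to ACTB, GAPDH and POLR2A, with bidirectional fitting versus DMSO.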

[17] = CEETOX_H295R_ANDR: CeeTox H295R High-throughput Steroidogenesis Assay for Androstenedione (ANDR) (AID 2283436); conditions: actives raise or lower the signal
In short: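 Read-out is androstenedione secreted into medium, measured by tandem mass spectrometry after liquid-liquid extraction. Cells were H295R, dosed for 48 h per modified OECD 456; activity fitted in both directions relative to DMSO.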

[18] = CEETOX_H295R_ESTRADIOL: CeeTox H295R High-throughput Steroidogenesis Assay for Estradiol (AID 2283440); conditions: actives raise or lower the signal;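 note: estradiol secreted into medium quantified by LC-MS/MS after dansyl derivatisation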
In short: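 H295R cells pre-stimulated 48 h with 10 uM forskolin, then exposed 48 h to chemical in 0.1% DMSO. Medium estradiol quantified by MTBE extraction, dansyl derivatisation and HPLC-MS/MS; bidirectional fit versus DMSO; MTT viability required >/=70%.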

[19] = read-out: Cytochrome P450 (CYP1A1), CYP1A1 (gene 1543); test: LTEA_HepaRG_CYP1A1: Life Technologies and Expression Analysis (LTEA) Assay for Cytochrome P450 (CYP1A1) using HepaRG (AID 2283454); conditions: mRNA level, 48 h; actives raise or lower the signal
In short: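 Differentiated human HepaRG cells, after 48 h plating, exposed in duplicate for 48 h in serum-free induction medium to 8 half-log concentrations up to 100 uM in 0.5% DMSO. CYP1A1 mRNA by qRT-PCR, normalized to ACTB/GAPDH/POLR2A; bidirectional fit versus DMSO.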

[20] = CEETOX_H295R_TESTO: CeeTox H295R High-throughput Steroidogenesis Assay for Testosterone (TESTO) (AID 2283457); conditions: actives raise or lower the signal;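 for AC50: cells exposed to chemicals for 48 h before medium collection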
In short: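 H295R adrenal cells, passage ≤10, exposed to chemicals for 48 h. Testosterone in medium measured by MTBE extraction and HPLC-MS/MS against a 7-point standard curve. Bidirectional fit versus DMSO; MTT viability checked in the same wells.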

Measured: AC50

Peroxisome proliferator-activated receptor gamma (Homo sapiens), sequence (P37231 whole entry, looked up, the tested form may be a part): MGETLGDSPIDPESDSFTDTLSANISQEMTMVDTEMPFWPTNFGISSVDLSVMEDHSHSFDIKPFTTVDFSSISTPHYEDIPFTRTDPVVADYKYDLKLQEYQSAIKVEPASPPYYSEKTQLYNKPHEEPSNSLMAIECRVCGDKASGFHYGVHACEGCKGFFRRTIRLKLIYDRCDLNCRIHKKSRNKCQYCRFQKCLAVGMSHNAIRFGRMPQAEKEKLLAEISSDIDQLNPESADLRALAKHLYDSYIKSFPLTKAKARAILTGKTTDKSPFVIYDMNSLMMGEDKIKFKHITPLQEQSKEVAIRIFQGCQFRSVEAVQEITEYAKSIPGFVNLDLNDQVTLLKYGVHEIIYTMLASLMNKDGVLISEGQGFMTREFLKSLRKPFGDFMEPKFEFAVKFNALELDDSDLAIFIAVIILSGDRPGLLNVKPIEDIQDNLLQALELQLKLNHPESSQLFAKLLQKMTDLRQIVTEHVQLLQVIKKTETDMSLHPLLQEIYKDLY

CNC
inactive: [1]

Oc1ccc(-c2ccccc2)cc1
active: [2] 87.6 µM | [3] 74.2 µM | [4] 13.1 µM
inactive: [1] | [5] | [6] | [7]

O=C/C=C/c1ccccc1
inactive: [1]

Clc1ccc(COC(Cn2ccnc2)c2ccc(Cl)cc2Cl)cc1 (centres undefined)
inactive: [1]

CC(=O)c1cc(C(C)(C)C)cc2c1CCC2(C)C
inactive: [1]

COP(=S)(OC)Oc1ccc(Sc2ccc(OP(=S)(OC)OC)cc2)cc1
inactive: [1]

CC1(C)CCC(Cc2ccc(Cl)cc2)C1(O)Cn1cncn1 (centres undefined)
active: [3] 0.143 µM | [4] 0.0959 µM | [8] 0.0359 µM
inactive: [1]

CCC[CH2][Sn]([Cl])([Cl])[Cl]
inactive: [1]

C[C@@H]1C[C@@H]([C@H](O)CC2CC(=O)NC(=O)C2)C(=O)[C@@H](C)C1
active: [10] 13.2 µM | [11] 3.34 µM | [12] 12.4 µM | [13] 25.9 µM | [14] 13.4 µM | [16] 50 µM
inactive: [1] | [3] | [4] | [8] | [9] | [15]

CC(=O)C=C(C)C
inactive: [1]

C[C@H]1CCCC(=O)CCC/C=C/c2cc(O)cc(O)c2C(=O)O1
inactive: [1]

CCC1(c2ccc(N)cc2)CCC(=O)NC1=O (centres undefined)
inactive: [1]

COc1ccc(C=O)cc1OC
inactive: [1]

COP(=O)(OC)OC
inactive: [1]

O=C(NCO)NCO
inactive: [1]

CCOP(=S)(OCC)Oc1nc(Cl)c(Cl)cc1Cl
active: [2] 94.9 µM | [3] 80.5 µM | [17] 60.7 µM | [5] 81.6 µM | [8] 39.3 µM | [19] 34.4 µM | [20] 62.6 µM
not listed: [9]
inactive: all other assays above

CC12CC1(C)C(=O)N(c1cc(Cl)cc(Cl)c1)C2=O (centres undefined)
active: [4] 20.9 µM | [17] 30.9 µM | [20] 25.4 µM
not listed: [7] | [16] | [18]
inactive: all other assays above

O=C(OC1CCCCC1)c1ccccc1C(=O)OC1CCCCC1
inactive: [1]

CCOP(=S)(OCC)SCSP(=S)(OCC)OCC
active: [2] 18.6 µM | [3] 14.9 µM | [4] 1.73 µM | [6] 1.37 µM | [8] 4.53 µM | [19] 33.1 µM | [16] 0.0566 µM
not listed: [17] | [20]
inactive: all other assays above

Cl/C=C\C[N+]12CN3CN(CN(C3)C1)C2
inactive: [1]

O=C(Nc1ccc2[nH]ccc2c1)c1cc2cc(F)ccc2n1Cc1cccc(F)c1
inactive: [1] | [18] | [7] | [10] | [14] | [15]
active: [2] 3.48 µM | [3] 1.11 µM | [4] 0.124 µM | [5] 4.26 µM | [6] 0.522 µM | [8] 4.84 µM | [11] 39.5 µM | [12] 25.1 µM | [13] 26.3 µM | [19] 91.7 µM | [16] 20.7 µM

COP(=O)(OC)O/C(=C\Cl)c1cc(Cl)c(Cl)cc1Cl
inactive: [1] | [3] | [4] | [17] | [8] | [20]

Source: PubChem BioAssay (EPA / NIEHS)
